This passage reports AC50 and outcome results from PubChem BioAssay (EPA / NIEHS).

Holding throughout (settings): mRNA level, 48 h; actives raise or lower the signal
Read-out in experiment [1]: ATP-citrate lyase (ACLY), ACLY (gene 47)
As to the kind of experiment: LTEA_HepaRG_ACLY: Life Technologies and Expression Analysis (LTEA) Assay for ATP-citrate lyase (ACLY) using HepaRG (AID 2283466). The procedure, abridged: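 HepaRG, 48 h exposure, 8-pt half-log dilutions (top 100 uM), 0.5% DMSO. Readout: ACLY mRNA, TaqMan qRT-PCR, housekeeping-normalized (ACTB/GAPDH/POLR2A). Bidirectional curve fit vs DMSO.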

Read-out in experiment [2]: Peroxisomal acyl-coenzyme A oxidase 1 (ACOX1) gene, ACOX1 (gene 51)
The experiment is described as follows: LTEA_HepaRG_ACOX1: Life Technologies and Expression Analysis (LTEA) Assay for Peroxisomal acyl-coenzyme A oxidase 1 (ACOX1) gene using HepaRG (AID 2283467). The procedure, abridged:
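Measured by qRT-PCR against three housekeeping genes: ACOX1 transcript change in human HepaRG cells after 48 h dosing. Concentrations ran up to 100 uM in half-log steps. Curves were fitted bidirectionally relative to 0.5% DMSO.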

Read-out in experiment [3]: Alkaline Phosphatase, Placental (ALPP) gene, ALPP (gene 250)
The experiment is described as follows: LTEA_HepaRG_ALPP: Life Technologies and Expression Analysis (LTEA) Assay for Alkaline Phosphatase, Placental (ALPP) gene using HepaRG (AID 2283468).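 For AC50: differentiated human HepaRG liver cells in serum-free induction medium.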 The procedure, abridged: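 qRT-PCR readout of ALPP mRNA (Fluidigm TaqMan), normalized to ACTB/GAPDH/POLR2A, after 48 h chemical exposure of HepaRG cells; 8-point half-log series, top 100 uM, 0.5% DMSO vehicle. Bidirectional curve fit versus DMSO baseline.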

Read-out in experiment [4]: adenosine kinase (ADK) gene, ADK (gene 132)
The experiment is described as follows: LTEA_HepaRG_ADK: Life Technologies and Expression Analysis (LTEA) Assay for adenosine kinase (ADK) gene using HepaRG (AID 2283471). The procedure, abridged:
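Differentiated HepaRG cells dosed 48 h in serum-free induction medium, 0.5% DMSO vehicle, eight half-log concentrations from 100 uM, in duplicate. ADK mRNA by TaqMan qRT-PCR normalised to ACTB, GAPDH, POLR2A; bidirectional fit versus DMSO.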

Read-out in experiment [5]: Alpha-fetoprotein (AFP) gene, AFP (gene 174)
As to the kind of experiment: LTEA_HepaRG_AFP: Life Technologies and Expression Analysis (LTEA) Assay for Alpha-fetoprotein (AFP) gene using HepaRG (AID 2283472). An outline of the steps: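 Human HepaRG cells plated 48 h, then switched to serum-free induction medium and exposed in duplicate for 48 h to 8-point half-log series from 100 uM in 0.5% DMSO. AFP mRNA by qRT-PCR, normalized to ACTB, GAPDH, POLR2A; bidirectional fit versus DMSO.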

Read-out in experiment [6]: BCL2L11 (gene 10018)
The experiment is described as follows: LTEA_HepaRG_BCL2L11: Life Technologies and Expression Analysis (LTEA) Assay for Bcl-2 (BCL2L11) gene using HepaRG (AID 2283473). An outline of the steps: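 HepaRG, 48 h exposure, 8-pt half-log series from 100 uM in 0.5% DMSO, duplicates; qRT-PCR (Fluidigm TaqMan) for BCL2L11, housekeeping-normalized; bidirectional curve fit relative to DMSO baseline.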

Read-out in experiment [7]: Apolipoprotein A-V (APOA5) gene, APOA5 (gene 116519)
As to the kind of experiment: LTEA_HepaRG_APOA5: Life Technologies and Expression Analysis (LTEA) Assay for Apolipoprotein A-V (APOA5) gene using HepaRG (AID 2283474). An outline of the steps:
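HepaRG, 48 h chemical exposure in serum-free induction medium, 8-pt half-log series (top 100 uM), 0.5% DMSO vehicle, duplicates. Readout: APOA5 mRNA by qRT-PCR, housekeeping-normalized; bidirectional fit vs DMSO baseline.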

Read-out in experiment [8]: Apoptosis regulator Bcl-2 (Homo sapiens) (UniProt P10415)
As to the kind of experiment: LTEA_HepaRG_BCL2: Life Technologies and Expression Analysis (LTEA) Assay for Bcl-2 gene using HepaRG (AID 2283475). An outline of the steps:
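Differentiated HepaRG cells in serum-free induction medium were exposed for 48 h to eight half-log concentrations up to 100 uM in 0.5% DMSO, in duplicate. BCL2 mRNA was quantified by TaqMan qRT-PCR normalised to ACTB, GAPDH and POLR2A, with bidirectional fitting versus DMSO.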

Read-out in experiment [9]: Bcl-2 (BID) gene, BID (gene 637)
As to the kind of experiment: LTEA_HepaRG_BID: Life Technologies and Expression Analysis (LTEA) Assay for Bcl-2 (BID) gene using HepaRG (AID 2283476). An outline of the steps: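 Differentiated HepaRG cells in serum-free induction medium were exposed in duplicate for 48 h to eight half-log concentrations up to 100 uM in 0.5% DMSO. BID mRNA was quantified by qRT-PCR, normalized to ACTB, GAPDH and POLR2A.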

Read-out in experiment [10]: Caspase-3 (Homo sapiens) (UniProt P42574)
The experiment is described as follows: LTEA_HepaRG_CASP3: Life Technologies and Expression Analysis (LTEA) Assay for cysteine-aspartic acid protease (CASP3) using HepaRG (AID 2283477). An outline of the steps:
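HepaRG, 48 h exposure, 8 conc. (top 100 uM, half-log steps, duplicate), 0.5% DMSO vehicle; qRT-PCR of CASP3 transcript, housekeeping-normalised (ACTB/GAPDH/POLR2A); bidirectional curve fit vs DMSO baseline.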

Read-out in experiment [11]: Cytochrome P450 (CYP24A1), CYP24A1 (gene 1591)
As to the kind of experiment: LTEA_HepaRG_CYP24A1: Life Technologies and Expression Analysis (LTEA) Assay for Cytochrome P450 (CYP24A1) using HepaRG (AID 2283478). The procedure, abridged:
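qRT-PCR read-out: CYP24A1 transcript levels normalized to three housekeeping genes, bidirectional curve fits against 0.5% DMSO baseline. Human HepaRG cells treated 48 h with chemicals at eight concentrations from 100 uM in half-log steps.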

Read-out in experiment [12]: Cytochrome P450 (CYP1A2), CYP1A2 (gene 1544)
As to the kind of experiment: LTEA_HepaRG_CYP1A2: Life Technologies and Expression Analysis (LTEA) Assay for Cytochrome P450 (CYP1A2) using HepaRG (AID 2283479). The procedure, abridged:
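HepaRG, 48 h exposure, top 100 uM, half-log 8-pt, 0.5% DMSO vehicle, duplicates. Readout: TaqMan qRT-PCR of CYP1A2 mRNA, housekeeping-normalized (ACTB/GAPDH/POLR2A). Gain/loss fit relative to DMSO baseline.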

Read-out in experiment [13]: cysteine-aspartic acid protease (CASP8), CASP8 (gene 841)
As to the kind of experiment: LTEA_HepaRG_CASP8: Life Technologies and Expression Analysis (LTEA) Assay for cysteine-aspartic acid protease (CASP8) using HepaRG (AID 2283480). The procedure, abridged: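 HepaRG, 48 h exposure, duplicate wells; 8 conc, half-log from 100 uM, 0.5% DMSO. Serum-free induction medium. CASP8 mRNA by TaqMan qRT-PCR, norm. ACTB/GAPDH/POLR2A; gain/loss fitted vs DMSO.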

Read-out in experiment [14]: Cytochrome P450 (CYP2B6), CYP2B6 (gene 1555)
The experiment is described as follows: LTEA_HepaRG_CYP2B6: Life Technologies and Expression Analysis (LTEA) Assay for Cytochrome P450 (CYP2B6) using HepaRG (AID 2283481). The procedure, abridged: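 Read-out is CYP2B6 mRNA by TaqMan qRT-PCR, normalized to three housekeeping genes and fitted bidirectionally against 0.5% DMSO baseline. Human HepaRG cells received test chemicals for 48 h, top concentration 100 uM, half-log dilutions.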

Read-out in experiment [15]: CYP2C8 (gene 1558)
As to the kind of experiment: LTEA_HepaRG_CYP2C8: Life Technologies and Expression Analysis (LTEA) Assay for CYP2C8 using HepaRG (AID 2283483). The procedure, abridged: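 CYP2C8 mRNA induction or loss, by qRT-PCR normalized to ACTB/GAPDH/POLR2A, is read in HepaRG cells after 48 h treatment. Concentrations run from 100 uM down in half-log dilutions, with 0.5% DMSO as vehicle and baseline.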

Read-out in experiment [16]: CYP2C9 (gene 1559)
As to the kind of experiment: LTEA_HepaRG_CYP2C9: Life Technologies and Expression Analysis (LTEA) Assay for CYP2C9 using HepaRG (AID 2283484). An outline of the steps: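 Cells plated 48 h, switched to serum-free induction medium, then treated in duplicate for 48 h at eight concentrations (max 100 uM, 0.5% DMSO). RNA then analysed by qRT-PCR for CYP2C9; curves fitted in both directions relative to DMSO.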

Read-out in experiment [17]: CYP2E1 (gene 1571)
As to the kind of experiment: LTEA_HepaRG_CYP2E1: Life Technologies and Expression Analysis (LTEA) Assay for CYP2E1 using HepaRG (AID 2283485). An outline of the steps: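 HepaRG cells in serum-free induction medium exposed 48 h to test chemicals, 8 half-log concentrations up to 100 uM in 0.5% DMSO, duplicate. CYP2E1 mRNA by qRT-PCR, normalized to ACTB, GAPDH, POLR2A; bidirectional fit versus DMSO.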

Read-out in experiment [18]: CYP4A11 (gene 1579)
As to the kind of experiment: LTEA_HepaRG_CYP4A11: Life Technologies and Expression Analysis (LTEA) Assay for CYP4A11 using HepaRG (AID 2283486). An outline of the steps: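 CYP4A11 transcript levels were quantified by TaqMan qRT-PCR after HepaRG human liver cells were treated for 48 hours with test chemicals (top 100 uM, half-log dilutions, 0.5% DMSO). Gain or loss of signal was fitted relative to DMSO.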

Read-out in experiment [19]: Pro-epidermal growth factor (Homo sapiens) (UniProt P01133)
As to the kind of experiment: LTEA_HepaRG_EGF: Life Technologies and Expression Analysis (LTEA) Assay for Epidermal growth factor (EGF) using HepaRG (AID 2283489). An outline of the steps: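 qRT-PCR readout of EGF transcript after 48 h chemical exposure of HepaRG cells; eight concentrations from 100 uM down in half-log steps, duplicate wells, 0.5% DMSO vehicle. Bidirectional curve fitting against DMSO baseline.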

Read-out in experiment [20]: Cytochrome P450 3A4 (Homo sapiens) (UniProt P08684)
As to the kind of experiment: LTEA_HepaRG_CYP3A4: Life Technologies and Expression Analysis (LTEA) Assay for CYP3A4 using HepaRG (AID 2283487). An outline of the steps:
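Differentiated HepaRG cells in serum-free induction medium exposed in duplicate for 48 h to 8 half-log concentrations up to 100 uM in 0.5% DMSO. CYP3A4 mRNA measured by qRT-PCR normalized to ACTB, GAPDH and POLR2A; bidirectional fit versus DMSO.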

Calls of active or inactive are those of the source. Rule for the calls: active = hit-call score of the fitted dose curve at least 0.9, where 1 is the maximum; inactive = score below 0.9.

Apoptosis regulator Bcl-2 (Homo sapiens), sequence (P10415 whole entry, looked up): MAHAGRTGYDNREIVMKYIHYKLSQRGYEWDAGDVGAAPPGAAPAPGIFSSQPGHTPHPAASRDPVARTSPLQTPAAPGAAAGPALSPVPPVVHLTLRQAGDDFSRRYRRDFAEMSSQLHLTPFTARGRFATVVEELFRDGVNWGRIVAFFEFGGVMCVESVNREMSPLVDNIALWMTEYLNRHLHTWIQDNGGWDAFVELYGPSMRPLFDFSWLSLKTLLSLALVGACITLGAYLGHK
Caspase-3 (Homo sapiens), sequence (P42574 whole entry, looked up): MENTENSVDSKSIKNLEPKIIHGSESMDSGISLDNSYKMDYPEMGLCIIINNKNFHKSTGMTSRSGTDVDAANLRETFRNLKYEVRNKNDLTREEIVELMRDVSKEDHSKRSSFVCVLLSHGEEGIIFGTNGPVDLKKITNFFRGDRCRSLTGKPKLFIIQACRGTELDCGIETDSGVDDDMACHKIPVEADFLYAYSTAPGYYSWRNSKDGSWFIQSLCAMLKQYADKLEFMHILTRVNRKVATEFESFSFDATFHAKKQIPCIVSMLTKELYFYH
Cytochrome P450 3A4 (Homo sapiens), sequence (P08684 whole entry, looked up): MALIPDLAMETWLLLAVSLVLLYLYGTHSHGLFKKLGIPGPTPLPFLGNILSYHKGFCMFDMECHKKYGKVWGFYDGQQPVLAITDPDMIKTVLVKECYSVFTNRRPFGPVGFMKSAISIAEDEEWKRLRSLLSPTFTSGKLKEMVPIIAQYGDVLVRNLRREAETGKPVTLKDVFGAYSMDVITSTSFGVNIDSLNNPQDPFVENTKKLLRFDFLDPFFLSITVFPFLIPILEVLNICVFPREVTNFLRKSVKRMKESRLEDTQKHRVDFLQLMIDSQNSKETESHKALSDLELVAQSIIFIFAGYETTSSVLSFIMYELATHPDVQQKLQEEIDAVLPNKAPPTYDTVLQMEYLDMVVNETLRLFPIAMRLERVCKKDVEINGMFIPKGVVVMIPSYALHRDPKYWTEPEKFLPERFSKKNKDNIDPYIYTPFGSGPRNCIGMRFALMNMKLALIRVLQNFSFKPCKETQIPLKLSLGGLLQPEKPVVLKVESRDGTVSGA

Turning to `O=C(CCCN1CCC(O)(c2ccc(Cl)cc2)CC1)c1ccc(F)cc1`, the AC50 (in general, the midpoint of the concentration-response curve, whichever way the signal moves) in experiment [1] was 32 µM (active); in experiment [2], 67 µM (active); in experiment [3], 36 µM (active); in [5], 67.8 µM (active); in experiment [8] it was 81.3 µM (active); in experiment [12] it was 82.6 µM (active). In addition, the AC50 was 79.7 µM (active) in experiment [14], 77.8 µM (active) in [16], 66.2 µM (active) in experiment [17] and 73.5 µM (active) in experiment [18]. Moreover, the result in experiment [4], in [6], in [7], in [9], in experiment [10] and in experiment [11] was inactive. Further, the call in experiment [13], in experiment [15] and in experiment [19] was inactive.
Regarding `CCCCCCCCCCCCCCC`, the outcome in [1], in experiment [2], in [3], in [4], in [5] and in experiment [6] was inactive. Also, the outcome in experiment [7], in experiment [8], in experiment [9], in experiment [10], in experiment [11] and in [12] was inactive. For the same compound, the compound was called inactive in [13], in experiment [15], in experiment [16], in [18] and in experiment [19]. The concentration at half-maximal activity (AC50) in experiment [14] is 5.89 µM (active); in [17] it was 1.94 µM (active); in experiment [20], 8.75 µM (active).
For the compound `CC(=O)Nc1ccc(O)cc1`, the compound was called inactive in [1], in [2], in [3], in experiment [4], in experiment [5] and in [6]. Moreover, the outcome in experiment [7], in experiment [8], in experiment [9], in experiment [10], in experiment [11] and in experiment [12] was inactive. The call in [13], in experiment [14], in experiment [15], in [16], in [17] and in experiment [18] was inactive. The outcome in [20] and in experiment [19] was inactive.
As for `O=C(c1ccccc1)c1ccccc1`, the outcome in experiment [1], in [2], in [3], in experiment [4], in experiment [5] and in [6] was inactive. Besides, the compound was called inactive in [7], in experiment [8], in experiment [9], in experiment [10], in experiment [13] and in [19].
